“And” between values parts separate entries of the source, which are not always exact repeats. Identical values can stand only once. The source made the active and inactive calls. Where a call stands in place of a potency, no number is given. Calls follow the shape of the dose curve; as a rule, active = well fitted activation curve with a large enough effect; inconclusive = small, poorly fitted or top-dose-only effect; inactive = no such curve, though single readings can be large or run the other way.
Potency is read from the fitted curve at half-maximal effect.

Chain of Cytochrome P450 3A4 (Homo sapiens) (P08684 whole entry, looked up): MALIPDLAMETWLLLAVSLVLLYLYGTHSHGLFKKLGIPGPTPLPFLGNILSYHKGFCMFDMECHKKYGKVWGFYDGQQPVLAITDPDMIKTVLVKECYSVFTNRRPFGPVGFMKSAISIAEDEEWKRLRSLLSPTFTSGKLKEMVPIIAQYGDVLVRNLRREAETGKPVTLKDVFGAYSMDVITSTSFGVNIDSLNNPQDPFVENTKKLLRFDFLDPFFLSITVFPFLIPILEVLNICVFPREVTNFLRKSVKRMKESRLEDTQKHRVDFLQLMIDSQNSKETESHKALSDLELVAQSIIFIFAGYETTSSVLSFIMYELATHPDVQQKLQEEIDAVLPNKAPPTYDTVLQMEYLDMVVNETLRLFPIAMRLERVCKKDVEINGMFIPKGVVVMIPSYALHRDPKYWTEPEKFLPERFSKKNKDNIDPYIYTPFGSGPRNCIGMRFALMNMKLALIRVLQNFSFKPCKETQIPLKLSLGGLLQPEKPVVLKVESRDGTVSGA

The experiment concerns the target Cytochrome P450 3A4 (Homo sapiens) (UniProt P08684). Briefly: qHTS Assay for Activators of Cytochrome P450 3A4 (AID 885). Also: nearly all actives have a fitted effect of over 65% in size. Conditions: recombinant CYP3A4, Luciferin-PPXE luminescence, 60 min; series mostly up to 57.1 µM. The protocol: NIH Molecular Libraries Screening Centers Network [MLSCN]
NIH Chemical Genomics Center [NCGC]
The P450 gene superfamily is involved in the metabolism and clearance of xenobiotics. This assay used human CYP3A4 to measure the dealkylation of luciferin-6' phenylpiperazinylyl (Luciferin-PPXE; […]) to luciferin. The luciferin is then measured by luminescence after the addition of a luciferase detection reagent. Luciferin-PPXE concentration in the assay was equal to its KM for CYP3A4. Inhibitors and some substrates limit the production of luciferin, and decrease measured luminescence; activators increase the production of luciferin and luminescence.
NCGC Assay Protocol Summary:
Two uL of enzyme and substrate mix (final concentrations: 20nM CYP3A4, 25uM Luciferin-PPXE, 200mM KPO4) were dispensed into a white, solid bottom 1536-well microtiter plate. 23nL of compound was transferred by a pin tool. The plate was incubated at RT for 10 min. Two uL of an NADPH regeneration solution (Promega supplied reagent) was dispensed and the reaction was allowed to continue for 60 min at RT. Then the reaction was stopped by reconstituted luciferin detection buffer. After another 20 min of incubation the plate was read on the ViewLux (Perkin Elmer) at 60 sec exposure and 2x2 binning. This protocol was carried out with Promega-Glo reagents and further information can be found at http://www.promega.com/tbs/tb325/tb325.pdf. Data were normalized to the to AC100 inhibition (57 uM ketoconazole).
Keywords: P450, CYP2D6, Luciferase, MLSMR, MLSCN, NIH Roadmap, qHTS, NCGC
(In general: qHTS replaces the single test concentration by a dilution series.)
Consider `C[C@]12C=CC(=O)C=C1CC[C@H]1[C@@H]3C[C@@H](O)[C@](O)(C(=O)CO)[C@@]3(C)C[C@H](O)[C@@]12F`, for which the Potency entry is “inactive”. Then `CN(C)CCOC(=O)COc1ccc(Cl)cc1`, with “inactive”; and `CCCCNc1c(C(=O)OCC)c(C)nc2c1cnn2CC`, with “inactive”. As to `C[n+]1cc2c3c(ccc2c2ccc4cc5c(cc4c21)OCO5)OCO3`, the Potency entry was “inactive”.

With `CC1=NS(=O)(=O)c2cc(Cl)ccc2N1`, the Potency result is “inactive”. As to `Brc1c(NC2=NCCN2)ccc2nccnc12`, the Potency result was “inactive”.

As for `c1cnc(N2CCN(Cc3ccc4c(c3)OCO4)CC2)nc1`, the Potency entry was “inactive”. The value for `COc1ccc(CN(CCN(C)C)c2ccccn2)cc1` was “inactive”; that for `Cc1nc2ccccn2c(=O)c1CCN1CCC(C(=O)c2ccc(F)cc2)CC1` was “inactive”; that for `NC(N)=NC(=O)Cc1c(Cl)cccc1Cl` was “inactive”. Turning to `CN1CCN(C2=Nc3ccccc3Oc3ccc(Cl)cc32)CC1`, the Potency entry was “inactive”. Then `C[C@]12CCC(=O)C=C1CC[C@@H]1[C@@H]2C(=O)C[C@@]2(C)[C@H]1CC[C@]2(O)C(=O)CO`, with “inactive”. The value for `CCN1CCc2nc(N)oc2CC1` was “inactive”; that for `O=C(CCNNC(=O)c1ccncc1)NCc1ccccc1` was “inactive”. Regarding `COC(=O)[C@H]1[C@H]2C[C@@H]3c4[nH]c5cc(OC)ccc5c4CCN3C[C@H]2C[C@@H](OC(=O)c2cc(OC)c(OC)c(OC)c2)[C@@H]1OC`, the Potency result is “inactive”. The value for `N[C@@H](COP(=O)(O)O)C(=O)O` was “inactive”; that for `CN(C(=O)CCCOc1ccc2[nH]c(=O)ccc2c1)C1CCCCC1` was “inactive”; that for `COC(=O)[C@@H](N)Cc1ccc(O)c(O)c1` was “inactive”. On to `Cc1nc2sccn2c(=O)c1CCN1CCC(=C(c2ccc(F)cc2)c2ccc(F)cc2)CC1`, for which the Potency entry was “inactive”. Then `CCO/C([O-])=N/c1c[n+](N2CCOCC2)no1`, with “inactive”. For the compound `COc1cc2c(cc1OC)-c1cc(=Nc3c(C)cc(C)cc3C)n(C)c(=O)n1CC2`, the Potency result was “inactive”. The value for `OCCN1CCN(CCCN2c3ccccc3C=Cc3ccccc32)CC1` was “inactive”; that for `Cc1ccc(Cl)c(Nc2ccccc2C(=O)O)c1Cl` was 20 µM (active) and 12.6 µM (active) and 25.1 µM (active); that for `CCOC(=O)c1cnc2c(cnn2CC)c1NN=C(C)C` was “inactive”. Then `c1cc(CN2CCCCC2)cc(OCCCNc2nc3ccccc3s2)c1`, with “inactive”. Take `CCCCCCCC/C=C\CCCCCCCC(=O)NCc1ccc(O)c(OC)c1`: the Potency entry was “inactive”.

As for `O=C1NCN(c2ccccc2)C12CCN(CCCC(c1ccc(F)cc1)c1ccc(F)cc1)CC2`, the Potency entry is “inactive”. Then `CCCC(C(=O)OCCN(CC)CC)(c1ccccc1)c1ccccc1`, with “inactive”.

For the origin of these results see PubChem BioAssay (NCATS).
